HCV inhibitor = HCV inhibition. Huh7.5.1 HCVcc-Cre infection, luciferase reporter, 44 h. Potency, µM (top dose mostly 41.8 µM), for the others: top-dose activity change, negative = inhibition, hits mostly inhibitors. actives 3.4% (n = 340,000). AID 651820; also: potency is read from the fitted curve at half-maximal effect; % is scaled to controls: 0 for no effect and ±100 for the full control effect
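A cell-based infection assay in which seeded cells (1,000 per well) receive test compound after 4 h, are inoculated with HCVcc-Cre at approximately 0.5 moi, and are incubated 44 h before luminescence detection.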
HCMV antiviral = human cytomegalovirus inhibition. actives 4.5% (n = 410,000). activity change, negative = inhibition, % at 57.5 µM. HFF cells, HCMV-luciferase reporter, 72 h; hits give low values; in the data active = activity change below about -60%; inconclusive = no clear call, values can overlap the other calls; inactive = above about -39%; also: % is scaled to controls: 0 for no effect and ±100 for the full control effect
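Luciferase read-out from HCMV-luciferase-infected HFFs (MOI 1 PFU/cell) 72 h post infection at 37C; compounds added after 16 h cell attachment; activity normalized between buffer-only basal and Salinomycin (10uM) inhibitor controls.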
Pf growth 96h = inhibits malaria parasite growth, 96 h; P. falciparum luciferase reporter growth, 96 h; Potency, µM (series often up to 28.7 µM), inactives show at the highest dose activity change, negative = inhibition, actives largely listed as inhibitors; actives 6.9% (n = 320,000); AID 504834; also: potency is read from the fitted curve at half-maximal effect; % is scaled to controls: 0 for no effect and ±100 for the full control effect
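Readout is luminescence from an integrated firefly luciferase in P. falciparum. Red cells, 2% hematocrit and 0.05% parasitemia final, were cultured with compound through two parasite generations (96 hours) at 37 C, 5% CO2.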
Pf growth 48h = P. falciparum growth inhibition at 48 hours (one generation); P. falciparum luciferase growth in erythrocytes, 48 h; Potency, µM (highest dose often 28.7 µM), for the others: at the top dose activity change, negative = inhibition, usual class: inhibitors; actives 5.9% (n = 310,000); also: potency is read from the fitted curve at half-maximal effect; % is scaled to controls: 0 for no effect and ±100 for the full control effect
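Here the parasites carry a stable luciferase gene and grow inside erythrocytes in Albumax-based RPMI medium with compound for one erythrocytic cycle. Activity is scored as loss of luminescent signal.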
Sm TGR inh = inhibitors of Schistosoma mansoni thioredoxin glutathione reductase | Q962Y6 | purified TGR, DTNB reduction, TNB absorbance 405 nm | Potency, µM (highest dose often 114 µM), inactives show top-dose activity change, negative = inhibition, actives largely listed as inhibitors | actives 3% (n = 360,000); also: potency is read from the fitted curve at half-maximal effect; % is scaled to controls: 0 for no effect and ±100 for the full control effect; nearly all actives have a fitted effect of over 60% in size
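TGR 20 nM + NADPH 100 uM (dispensed conc.), cpd preinc 15 min RT; start with NADPH (500 uM addition) then DTNB (15 mM addition). Kinetic TNB absorbance, 405 nm filter. Four-parameter Hill fit across titration.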
SARS PLpro yeast = SARS-CoV PLP inhibition in yeast; Potency, µM (series often up to 32.9 µM), without a hit: at the highest dose activity, positive = growth rescue, usual class: activators; actives 0.19% (n = 330,000); S. cerevisiae expressing SARS-CoV PLpro, growth rescue; AID 485353; calls by dose curve; also: potency is read from the fitted curve at half-maximal effect; 0% is about no effect; nearly all actives have a fitted effect of over 55% in size
* marks the source's active call; other numbers are inactive results; ? = inconclusive; nt = no result shown; [ ] = another dose, or the depositor's remark. Rows were chosen to be rich in hits. Some 15% of all compounds tested hit in one or more screens of this group. Unless noted, calls follow the shape of the dose curve; as a rule, active = well fitted curve in the direction sought with a large enough effect; inconclusive = small, poorly fitted or top-dose-only effect, or another doubt; inactive = no such curve, though single readings can be large; an effect the other way counts as inactive or inconclusive.

SMILES	HCV inhibitor	HCMV antiviral	Pf growth 96h	Pf growth 48h	Sm TGR inh	SARS PLpro yeast
CC(C)C(=O)N1CCN(c2ccc([N+](=O)[O-])c(NC(C)c3ccccc3)c2)CC1 (centres undefined)	?	-14	-18%	9.3µM*	-1%	17%
O=C1C(NS(=O)(=O)c2cccs2)=C(N2CCN(c3cccc(Cl)c3)CC2)C(=O)c2ccccc21	2%	?	nt	12µM*	-24%	4%
COC(=O)c1ccccc1NC(=O)CNC(=O)c1ccco1	0%	-72*	?	9%	-5%	2%
Cc1ccc(C(C)C)c(OCC(=O)Nc2nc3c(s2)CCCC3)c1	nt	-82*	nt	nt	7%	nt
C[C@H](CO)N1C[C@H](C)[C@@H](CN(C)Cc2ccncc2)Oc2ccc(NC(=O)CCCCCC(=O)Nc3ccccc3N)cc2C1=O	0%	4	nt	nt	nt	1%
NC(=S)N/N=C1\CC(n2nnnc2-c2ccccc2)C2COC1O2 (centres undefined)	15%	-68*	?	-5%	?	13%
O=C(Nc1ccc(-c2cn3ccsc3n2)cc1)C1COc2ccccc2O1 (centres undefined)	14µM*	-23	?	-7%	7%	-5%
O=C(CCNc1cccc(F)c1)c1cccc([N+](=O)[O-])c1	-8%	77	-14%	9%	0.28µM*	-3%
CCN(CC)C(=O)C1=C(C)N(CCCOC)C(=O)C(CC(=O)NCc2ccco2)C1 (centres undefined)	nt	18	nt	nt	nt	nt
COc1ccc(N2C(=O)C3C(c4ccc(C(=O)O)cc4)NC(Cc4ccccc4)(C(=O)O)C3C2=O)c([N+](=O)[O-])c1 (centres undefined)	4%	-22	2.9µM*	12%	-29%	2%
CN(C=C1C(=O)CC(C)(C)CC1=O)CCN1CCNCC1	6%	22	58%	8%	22µM*	-3%
O=C(Cc1ccccc1)c1c[nH]c(C(=O)NCCCN2CCOCC2)c1	6%	-8	?	184%	4%	-2%
CCOc1ccc(N(CC(=O)NC2CCCC2)S(=O)(=O)c2ccccc2)cc1	-11%	-64*	28%	-34%	-2%	1%
Cc1ccc(C)c(OCc2ccc(C(=O)Nc3ccc([N+](=O)[O-])cn3)o2)c1	2.5µM*	-18	-40%	?	-9%	1%
CC(=O)NC(c1ccc(F)c(F)c1)c1nc(-c2ccccc2)cs1 (centres undefined)	nt	7	nt	nt	nt	nt
CCOc1ccc(OCC)c(NC(=O)c2nnn(CC(=O)Nc3cc(Cl)ccc3OC)c2N)c1	nt	-18	nt	nt	4%	nt
O=C(NCc1ccccc1Cl)[C@@H]1[C@@H](CO)[C@@H]2Cn3c(cccc3=O)[C@@H]2N1C(=O)C1CCC1	nt	3	nt	nt	nt	nt
CC(C)N(C)c1ncnc2c1ncn2[C@H]1CN(Cc2cccs2)C[C@@H](CO)O1	nt	-23	nt	nt	nt	nt
COc1cc(-c2nn3c(-c4ccco4)nnc3s2)cc(OC)c1OC	nt	nt	?	28%	-1%	-1%
CCOC(=O)c1cnc2ccc(Cl)cc2c1Nc1ccc(OCC)cc1	nt	19	nt	nt	-3%	nt
CN(C(=O)c1ccc(NC(=O)Cc2ccc(NC(=O)C3CCN(C(=O)C4CCCC4)CC3)cc2)cc1)C1CC1	-2%	2	2.1µM*	?	1%	8%
CC(C)c1ccc(CN2C(=O)C(n3ccc4ccccc43)c3ccccc32)cc1 (centres undefined)	nt	-12	nt	nt	nt	nt
CC(=O)c1ccc(CCCC(=O)O)cc1	2%	-2	9%	1%	-7%	0%

Source: PubChem (National Center for Advancing Translational Sciences (NCATS))
